Measured values published in ChEMBL document CHEMBL1961873, “Compounds: GSK PKIS; Assays: Nanosyn kinase panel” (2012).

What was measured:
[1] = biological target: T1, Tyrosine-protein kinase receptor TYRO3 (Homo sapiens) (UniProt Q06418); settings: at 1 µM
T1 sequence (whole entry): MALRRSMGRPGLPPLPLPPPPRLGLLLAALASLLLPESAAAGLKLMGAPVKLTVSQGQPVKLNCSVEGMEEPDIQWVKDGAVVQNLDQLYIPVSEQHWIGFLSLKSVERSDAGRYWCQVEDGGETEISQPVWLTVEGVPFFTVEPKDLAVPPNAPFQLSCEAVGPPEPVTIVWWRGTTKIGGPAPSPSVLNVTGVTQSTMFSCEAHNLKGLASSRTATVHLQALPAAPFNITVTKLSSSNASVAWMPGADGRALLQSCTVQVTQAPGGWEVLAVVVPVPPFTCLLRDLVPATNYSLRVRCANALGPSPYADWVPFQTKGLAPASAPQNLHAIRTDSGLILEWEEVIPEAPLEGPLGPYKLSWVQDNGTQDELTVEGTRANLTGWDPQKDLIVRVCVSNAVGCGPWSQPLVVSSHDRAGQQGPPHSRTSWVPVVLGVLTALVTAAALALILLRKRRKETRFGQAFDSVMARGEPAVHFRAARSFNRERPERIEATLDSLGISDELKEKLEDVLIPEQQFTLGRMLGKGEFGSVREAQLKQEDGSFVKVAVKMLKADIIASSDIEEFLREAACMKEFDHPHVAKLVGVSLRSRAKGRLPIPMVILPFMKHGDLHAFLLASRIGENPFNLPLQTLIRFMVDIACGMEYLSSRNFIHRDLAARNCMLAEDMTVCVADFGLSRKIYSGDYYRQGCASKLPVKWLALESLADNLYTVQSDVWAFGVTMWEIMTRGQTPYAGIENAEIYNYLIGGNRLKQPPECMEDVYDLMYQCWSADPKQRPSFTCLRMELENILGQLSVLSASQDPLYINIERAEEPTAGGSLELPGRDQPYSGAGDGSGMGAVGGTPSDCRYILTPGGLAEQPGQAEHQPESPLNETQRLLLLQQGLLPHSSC

[2] = biological target: Tyrosine-protein kinase Yes (Homo sapiens) (UniProt P07947); settings: at 0.1 µM
Chain of Tyrosine-protein kinase Yes (Homo sapiens) (P07947 2-543 limits assumed): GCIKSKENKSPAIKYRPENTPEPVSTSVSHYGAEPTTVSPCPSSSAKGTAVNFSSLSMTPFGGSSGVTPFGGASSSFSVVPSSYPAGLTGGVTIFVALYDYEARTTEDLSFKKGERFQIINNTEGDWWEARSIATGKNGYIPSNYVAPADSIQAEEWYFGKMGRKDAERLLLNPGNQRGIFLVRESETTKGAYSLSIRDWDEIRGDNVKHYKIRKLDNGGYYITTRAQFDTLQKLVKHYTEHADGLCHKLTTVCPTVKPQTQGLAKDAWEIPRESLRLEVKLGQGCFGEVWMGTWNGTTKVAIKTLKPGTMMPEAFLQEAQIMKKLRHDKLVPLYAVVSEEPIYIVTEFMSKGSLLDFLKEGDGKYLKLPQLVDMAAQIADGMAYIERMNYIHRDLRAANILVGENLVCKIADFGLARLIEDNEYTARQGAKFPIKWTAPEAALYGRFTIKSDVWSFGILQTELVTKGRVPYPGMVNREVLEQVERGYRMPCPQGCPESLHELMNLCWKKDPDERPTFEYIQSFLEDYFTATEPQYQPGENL

[3] = biological target: Tyrosine-protein kinase Yes (Homo sapiens) (UniProt P07947); settings: at 1 µM
[4] = biological target: T2, Tyrosine-protein kinase ZAP-70 (Homo sapiens) (UniProt P43403); settings: at 0.1 µM
T2 sequence (whole entry): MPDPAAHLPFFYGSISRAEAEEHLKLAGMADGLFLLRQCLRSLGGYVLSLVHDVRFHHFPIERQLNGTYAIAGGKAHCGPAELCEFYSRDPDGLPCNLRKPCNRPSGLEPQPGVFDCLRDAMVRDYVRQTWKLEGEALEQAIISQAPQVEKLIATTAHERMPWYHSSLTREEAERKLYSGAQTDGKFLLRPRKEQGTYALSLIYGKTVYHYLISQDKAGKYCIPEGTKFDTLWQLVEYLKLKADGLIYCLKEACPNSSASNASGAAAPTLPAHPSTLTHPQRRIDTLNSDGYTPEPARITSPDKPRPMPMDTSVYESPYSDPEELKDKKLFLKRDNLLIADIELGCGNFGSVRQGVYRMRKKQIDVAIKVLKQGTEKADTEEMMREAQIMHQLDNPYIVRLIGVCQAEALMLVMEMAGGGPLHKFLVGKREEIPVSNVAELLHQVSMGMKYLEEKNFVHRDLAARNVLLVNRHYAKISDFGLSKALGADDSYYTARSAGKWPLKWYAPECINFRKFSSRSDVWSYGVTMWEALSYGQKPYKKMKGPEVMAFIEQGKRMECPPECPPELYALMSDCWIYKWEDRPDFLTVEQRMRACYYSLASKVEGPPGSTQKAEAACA

[5] = biological target: T2, Tyrosine-protein kinase ZAP-70 (Homo sapiens); settings: at 1 µM
[6] = biological target: Serine/threonine-protein kinase B-raf (Homo sapiens) (UniProt P15056); settings: at 0.1 µM
Chain of Serine/threonine-protein kinase B-raf (Homo sapiens) (P15056 whole entry): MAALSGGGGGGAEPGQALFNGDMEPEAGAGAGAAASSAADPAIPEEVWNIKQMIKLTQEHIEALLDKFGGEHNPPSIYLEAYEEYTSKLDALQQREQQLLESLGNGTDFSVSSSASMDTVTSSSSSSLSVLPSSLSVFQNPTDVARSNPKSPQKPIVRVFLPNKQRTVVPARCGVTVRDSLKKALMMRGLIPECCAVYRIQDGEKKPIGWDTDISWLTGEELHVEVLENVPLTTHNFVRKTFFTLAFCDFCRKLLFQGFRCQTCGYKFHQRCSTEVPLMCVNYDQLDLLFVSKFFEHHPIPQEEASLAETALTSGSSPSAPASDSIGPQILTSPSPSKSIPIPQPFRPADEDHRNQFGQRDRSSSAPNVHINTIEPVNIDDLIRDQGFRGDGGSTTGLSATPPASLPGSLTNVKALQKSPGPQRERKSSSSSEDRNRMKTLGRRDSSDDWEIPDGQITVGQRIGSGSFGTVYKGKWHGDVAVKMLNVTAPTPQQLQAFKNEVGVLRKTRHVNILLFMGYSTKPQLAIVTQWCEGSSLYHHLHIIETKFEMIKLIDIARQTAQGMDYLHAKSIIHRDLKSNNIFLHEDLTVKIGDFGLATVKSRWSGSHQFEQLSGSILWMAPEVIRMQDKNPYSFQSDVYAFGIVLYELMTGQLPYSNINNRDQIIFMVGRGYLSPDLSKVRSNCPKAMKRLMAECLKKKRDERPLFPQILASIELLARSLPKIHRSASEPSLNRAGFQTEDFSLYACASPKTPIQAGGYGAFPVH

[7] = biological target: Serine/threonine-protein kinase B-raf (Homo sapiens) (UniProt P15056); settings: at 1 µM
[8] = tested on: Serine/threonine-protein kinase B-raf (Homo sapiens), P15056 [V600E]; settings: at 0.1 µM
Chain of Serine/threonine-protein kinase B-raf (Homo sapiens), P15056 [V600E] (P15056 whole entry V600E): as the sequence (P15056 whole entry) above, with V600E counted along it

[9] = tested on: Serine/threonine-protein kinase B-raf (Homo sapiens), P15056 [V600E]; settings: at 1 µM
[10] = biological target: RAF proto-oncogene serine/threonine-protein kinase (Homo sapiens) (UniProt P04049); settings: at 0.1 µM
Chain of RAF proto-oncogene serine/threonine-protein kinase (Homo sapiens) (P04049 whole entry): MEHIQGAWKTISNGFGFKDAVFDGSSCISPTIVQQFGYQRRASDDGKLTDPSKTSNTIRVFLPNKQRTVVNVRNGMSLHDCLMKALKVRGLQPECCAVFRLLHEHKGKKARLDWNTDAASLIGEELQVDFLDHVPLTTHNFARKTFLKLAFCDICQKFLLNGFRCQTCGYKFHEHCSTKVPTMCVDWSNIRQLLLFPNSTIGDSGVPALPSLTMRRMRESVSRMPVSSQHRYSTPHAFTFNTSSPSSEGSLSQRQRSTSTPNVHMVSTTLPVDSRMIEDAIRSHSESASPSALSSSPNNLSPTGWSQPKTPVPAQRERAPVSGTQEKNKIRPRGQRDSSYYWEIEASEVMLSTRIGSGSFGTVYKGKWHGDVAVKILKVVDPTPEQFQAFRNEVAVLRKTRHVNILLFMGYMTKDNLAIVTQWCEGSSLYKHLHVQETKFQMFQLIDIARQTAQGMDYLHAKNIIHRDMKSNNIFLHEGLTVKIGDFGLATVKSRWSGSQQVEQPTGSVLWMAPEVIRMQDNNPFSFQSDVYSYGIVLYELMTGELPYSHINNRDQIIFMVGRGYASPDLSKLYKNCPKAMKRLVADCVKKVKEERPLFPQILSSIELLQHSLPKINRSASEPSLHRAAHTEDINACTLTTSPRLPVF

[11] = biological target: RAF proto-oncogene serine/threonine-protein kinase (Homo sapiens) (UniProt P04049); settings: at 1 µM
[12] = biological target: T3, Interleukin-1 receptor-associated kinase 4 (Homo sapiens) (UniProt Q9NWZ3); settings: at 0.1 µM
T3 sequence (whole entry): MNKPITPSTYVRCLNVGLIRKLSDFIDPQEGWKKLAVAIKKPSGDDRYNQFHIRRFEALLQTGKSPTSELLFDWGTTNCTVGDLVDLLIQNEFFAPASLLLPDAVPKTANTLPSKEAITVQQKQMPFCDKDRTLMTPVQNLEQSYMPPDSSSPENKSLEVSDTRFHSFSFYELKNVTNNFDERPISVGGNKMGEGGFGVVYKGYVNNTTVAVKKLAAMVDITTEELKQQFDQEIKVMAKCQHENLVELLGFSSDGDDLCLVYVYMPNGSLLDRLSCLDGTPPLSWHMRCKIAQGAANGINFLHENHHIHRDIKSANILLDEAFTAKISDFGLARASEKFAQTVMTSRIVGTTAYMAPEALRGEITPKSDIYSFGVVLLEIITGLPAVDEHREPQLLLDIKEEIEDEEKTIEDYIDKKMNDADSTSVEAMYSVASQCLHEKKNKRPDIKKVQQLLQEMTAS

[13] = biological target: T3, Interleukin-1 receptor-associated kinase 4 (Homo sapiens); settings: at 1 µM
[14] = biological target: Leucine-rich repeat serine/threonine-protein kinase 2 (Homo sapiens) (UniProt Q5S007); settings: at 0.1 µM
Chain of Leucine-rich repeat serine/threonine-protein kinase 2 (Homo sapiens) (Q5S007 whole entry): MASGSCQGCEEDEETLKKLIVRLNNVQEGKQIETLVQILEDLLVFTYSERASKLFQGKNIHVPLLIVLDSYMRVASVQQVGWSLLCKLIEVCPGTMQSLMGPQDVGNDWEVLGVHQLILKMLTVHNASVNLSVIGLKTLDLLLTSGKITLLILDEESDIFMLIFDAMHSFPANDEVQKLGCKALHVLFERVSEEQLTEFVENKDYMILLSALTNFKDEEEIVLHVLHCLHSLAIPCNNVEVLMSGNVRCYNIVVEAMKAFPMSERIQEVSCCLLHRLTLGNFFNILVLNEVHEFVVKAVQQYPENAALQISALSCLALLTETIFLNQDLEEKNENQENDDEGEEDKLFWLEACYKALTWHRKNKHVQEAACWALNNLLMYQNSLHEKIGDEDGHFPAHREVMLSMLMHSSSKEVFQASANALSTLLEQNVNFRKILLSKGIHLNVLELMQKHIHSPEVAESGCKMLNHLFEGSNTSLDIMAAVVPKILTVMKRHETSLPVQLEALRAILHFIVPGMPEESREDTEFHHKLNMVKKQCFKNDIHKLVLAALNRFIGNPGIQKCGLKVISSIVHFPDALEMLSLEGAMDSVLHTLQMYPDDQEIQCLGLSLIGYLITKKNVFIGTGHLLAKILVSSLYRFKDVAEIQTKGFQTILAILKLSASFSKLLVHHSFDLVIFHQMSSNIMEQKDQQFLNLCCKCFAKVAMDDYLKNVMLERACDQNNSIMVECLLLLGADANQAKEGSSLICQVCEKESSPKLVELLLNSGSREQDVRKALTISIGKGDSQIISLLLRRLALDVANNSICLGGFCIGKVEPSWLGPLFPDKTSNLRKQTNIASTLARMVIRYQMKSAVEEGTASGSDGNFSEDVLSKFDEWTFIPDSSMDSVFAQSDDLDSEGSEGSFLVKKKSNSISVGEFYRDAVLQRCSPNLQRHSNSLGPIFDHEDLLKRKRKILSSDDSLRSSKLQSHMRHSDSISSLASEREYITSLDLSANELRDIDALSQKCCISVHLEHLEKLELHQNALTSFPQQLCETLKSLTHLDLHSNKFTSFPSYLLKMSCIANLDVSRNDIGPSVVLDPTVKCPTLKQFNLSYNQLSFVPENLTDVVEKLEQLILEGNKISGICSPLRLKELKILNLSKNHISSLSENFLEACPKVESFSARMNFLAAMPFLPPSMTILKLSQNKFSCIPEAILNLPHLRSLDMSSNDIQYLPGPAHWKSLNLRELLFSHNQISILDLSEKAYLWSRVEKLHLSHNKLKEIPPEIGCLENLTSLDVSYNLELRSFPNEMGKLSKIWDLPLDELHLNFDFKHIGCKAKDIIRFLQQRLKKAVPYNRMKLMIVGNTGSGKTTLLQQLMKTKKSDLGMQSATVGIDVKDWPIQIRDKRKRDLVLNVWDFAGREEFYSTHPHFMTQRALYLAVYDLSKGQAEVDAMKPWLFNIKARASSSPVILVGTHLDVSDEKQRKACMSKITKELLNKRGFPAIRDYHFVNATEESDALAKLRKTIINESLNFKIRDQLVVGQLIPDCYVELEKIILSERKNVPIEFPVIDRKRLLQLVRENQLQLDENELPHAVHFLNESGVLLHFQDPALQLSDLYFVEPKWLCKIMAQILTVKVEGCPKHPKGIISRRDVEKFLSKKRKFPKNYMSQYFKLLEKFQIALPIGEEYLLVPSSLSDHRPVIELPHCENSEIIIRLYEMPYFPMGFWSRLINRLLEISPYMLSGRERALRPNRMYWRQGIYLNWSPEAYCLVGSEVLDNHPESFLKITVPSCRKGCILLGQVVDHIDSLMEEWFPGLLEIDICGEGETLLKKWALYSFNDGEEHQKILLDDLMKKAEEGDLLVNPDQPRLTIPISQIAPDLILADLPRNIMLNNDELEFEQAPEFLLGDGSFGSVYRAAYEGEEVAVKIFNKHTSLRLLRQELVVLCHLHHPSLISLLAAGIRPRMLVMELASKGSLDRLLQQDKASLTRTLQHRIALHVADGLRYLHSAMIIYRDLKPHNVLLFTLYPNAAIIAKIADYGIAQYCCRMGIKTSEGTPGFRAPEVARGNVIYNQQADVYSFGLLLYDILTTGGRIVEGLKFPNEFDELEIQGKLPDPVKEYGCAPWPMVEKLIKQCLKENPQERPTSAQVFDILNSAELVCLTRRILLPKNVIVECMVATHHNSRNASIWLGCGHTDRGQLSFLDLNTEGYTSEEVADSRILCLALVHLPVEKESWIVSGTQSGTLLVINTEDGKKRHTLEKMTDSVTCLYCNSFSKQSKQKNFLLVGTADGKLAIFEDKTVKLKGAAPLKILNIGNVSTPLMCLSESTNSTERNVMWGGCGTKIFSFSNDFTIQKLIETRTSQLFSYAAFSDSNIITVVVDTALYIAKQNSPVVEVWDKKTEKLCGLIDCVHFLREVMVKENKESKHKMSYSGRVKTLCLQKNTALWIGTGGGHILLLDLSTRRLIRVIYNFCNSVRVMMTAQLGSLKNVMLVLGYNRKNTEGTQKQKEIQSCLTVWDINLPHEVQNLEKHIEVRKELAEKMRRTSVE

[15] = biological target: Leucine-rich repeat serine/threonine-protein kinase 2 (Homo sapiens) (UniProt Q5S007); settings: at 1 µM
[16] = tested on: Leucine-rich repeat serine/threonine-protein kinase 2 (Homo sapiens), Q5S007 [G2019S]; settings: at 0.1 µM
Chain of Leucine-rich repeat serine/threonine-protein kinase 2 (Homo sapiens), Q5S007 [G2019S] (Q5S007 whole entry G2019S): as the sequence (Q5S007 whole entry) above, with G2019S counted along it

[17] = tested on: Leucine-rich repeat serine/threonine-protein kinase 2 (Homo sapiens), Q5S007 [G2019S]; settings: at 1 µM

Row | Structure (SMILES) | inhibition [1] | inhibition [2] | inhibition [3] | inhibition [4] | inhibition [5] | inhibition [6] | inhibition [7] | inhibition [8] | inhibition [9] | inhibition [10] | inhibition [11] | inhibition [12] | inhibition [13] | inhibition [14] | inhibition [15] | inhibition [16] | inhibition [17]
1 | Fc1ccc(-c2c(-c3ccncc3)nc3n2CCS3)cc1 | 1.69% | 2.78% | 5.33% | 0.51% | -2.36% | 4.16% | 4.3% | 3.07% | 4.28% | 2.08% | -2.98% | 1.96% | 1.7% | -3.32% | -2.49% | -1.05% | 0.48%
2 | NC(=O)Cc1ccccc1Oc1nccc(-c2c(-c3ccc(F)cc3)ncn2C2CCNCC2)n1 | -0.3% | 1.2% | 2.44% | 2.88% | -4.81% | 3.8% | 6.06% | 3.3% | 4.77% | -0.15% | -7.05% | 3.72% | 1.16% | 6.61% | 2.56% | 6.11% | 8.33%
3 | Fc1ccc(-c2ncn(C3CCNCC3)c2-c2ccnc(Oc3ccc(Oc4ccccc4)cc3)n2)cc1 | 2.08% | 0.21% | 4.26% | 0.95% | 0.36% | 6.4% | 11.6% | 4.03% | 8.67% | 1.44% | 0.47% | 1.5% | 1.78% | 0.62% | 5.34% | 5.08% | 8.01%
4 | COc1ccc(C2=C(N3CCc4ccccc43)C(=O)NC2=O)cc1 | 3.41% | 4.87% | 5.12% | 3.72% | -0.45% | 5.73% | 7.39% | 6.3% | 4.71% | -3.24% | -3.87% | 5.89% | 2.48% | 3.04% | 10.9% | 4.7% | 13.9%
5 | COc1cc(N2CCN(C(C)C)CC2)ccc1Nc1nc(Nc2ccc(F)cc2C(=O)NC[C@@H](O)CO)c2cc[nH]c2n1 | 5.76% | 1.99% | 12.3% | -0.52% | 5.52% | 6.98% | 5.88% | 7.48% | 4.83% | -2.46% | 2.01% | 3.02% | 2.5% | 10.5% | 14.5% | 48.9% | 55.5%
6 | CN1CCN(CCCNc2nc3ccc(Oc4ccc(NC(=O)Nc5cc(C(F)(F)F)ccc5F)cc4)cc3[nH]2)CC1 | 19.1% | -0.61% | -1.74% | -0.98% | 2.82% | 2.28% | 13.7% | 2.94% | 16.6% | 2.41% | -5.93% | -3.98% | 1.11% | 0.2% | 9.72% | 0.21% | 4.43%
7 | O=C(Nc1n[nH]c2nc(-c3ccc(O)cc3)c(Br)cc12)C1CC1 | 41.4% | 5.61% | 27.4% | 5.14% | 4.28% | 9.27% | 12.6% | 10.1% | 13% | -1.54% | 3.99% | 3.81% | 3.24% | 5.19% | 14.1% | 6.34% | 22.4%
